# Assay outcomes from PubChem BioAssay.
# ELG1 genotox: genotoxicity induction in ELG1-luciferase HEK293T cells. HEK293T ELG1-luciferase reporter, luminescence, 16 h. Potency, µM (series often up to 46 µM), usual class: activators. actives 1.3% (n = 330,000); further: nearly all actives have a fitted effect of over 60% in size
#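 Reporter readout depends on ELG1 protein level, which increases with genetic stress. After 16 hr compound exposure at 37 °C, luciferase activity was quantified using ONE-Glo.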
# FLuc counter: inhibits or activates purified firefly luciferase, miR-21 counter-screen. Potency, µM (doses to about 57.5 µM), hits mostly inhibitors. purified FLuc, Km substrates, luminescence inhibition. P08659. actives 6.9% (n = 360,000). AID 588342; further: nearly all actives have a fitted effect of over 55% in size
# Target sequence (P08659 whole entry, looked up): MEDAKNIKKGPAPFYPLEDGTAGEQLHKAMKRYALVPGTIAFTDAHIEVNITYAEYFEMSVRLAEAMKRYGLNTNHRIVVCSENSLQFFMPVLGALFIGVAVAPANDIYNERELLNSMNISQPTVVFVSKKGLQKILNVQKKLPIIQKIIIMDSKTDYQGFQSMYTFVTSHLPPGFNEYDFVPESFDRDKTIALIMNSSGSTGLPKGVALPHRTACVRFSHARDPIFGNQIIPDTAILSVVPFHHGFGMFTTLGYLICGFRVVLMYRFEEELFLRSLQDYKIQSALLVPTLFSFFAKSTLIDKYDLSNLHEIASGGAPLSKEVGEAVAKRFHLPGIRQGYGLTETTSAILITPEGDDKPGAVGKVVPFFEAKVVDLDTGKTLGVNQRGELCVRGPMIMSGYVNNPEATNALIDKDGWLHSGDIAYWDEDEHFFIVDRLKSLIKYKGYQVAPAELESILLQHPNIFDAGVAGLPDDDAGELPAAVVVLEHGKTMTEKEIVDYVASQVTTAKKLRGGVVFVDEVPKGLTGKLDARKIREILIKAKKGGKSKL
#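 Biochemical qHTS of compounds, final roughly 60 µM downward over six points, against 10 nM purified firefly luciferase using Km concentrations of substrates (10 uM D-luciferin, 10 uM ATP) in Tris acetate pH 7.5 buffer; luminescence output.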
# ELG1 DNA repair: blocks ELG1-dependent DNA repair in HEK293T cells. HEK293T ELG1-luciferase reporter, luminescence, 16 h; DNA damage induced by 5-fluorouridine. Potency, µM (series often up to 46.1 µM), actives largely listed as inhibitors. actives 2.3% (n = 330,000). AID 504467; further: nearly all actives have a fitted effect of over 55% in size
#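 DMSO vehicle served as the neutral condition. Each well held 2,000 cells given 5-fluorouridine plus compound; after 16 hr at 37 °C/5% CO2, ONE-Glo was added and luciferase measured 30 min later.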
# NPC1 promoter act: activators of NPC1 promoter. Huh7 NPC1 promoter luciferase reporter, 24 h. AID 485313. Potency, µM (series often up to 9.22 µM), hits mostly activators. actives 2.4% (n = 320,000); further: nearly all actives have a fitted effect of over 60% in size
#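 Stably transfected Huh7 (NPC1 promoter→luciferase), 1500 cells/well in Opti-MEM + 10% FBS, 2 h settle, then compound 24 h at 37 °C. Luminescence after 10 min with Amplite reagent.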
# Rab9 promoter act: activates the Rab9 promoter | Huh7 Rab9 promoter-luciferase reporter, luminescence, 24 h | Potency, µM (highest dose often 9.22 µM), most hits filed as activators | actives 2.8% (n = 320,000) | AID 485297; further: nearly all actives have a fitted effect of over 60% in size
#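 Huh7 cells stably carrying a Rab9 promoter-luciferase reporter, 1500 cells per well in OP-MEM I with 10% FBS, treated with compound 24 hours at 37C. Luciferase activity read by luminescence after 10 minutes with Amplite reagent.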
# SMN2 splice up: SMN2 splice variant enhancement | actives 2.8% (n = 210,000) | Potency, µM (titrated, usually from 46.1 µM), most hits filed as activators | HEK293 SMN2-luciferase splicing reporter, luminescence, 30-36 h; further: nearly all actives have a fitted effect of over 55% in size
#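 HEK293 cells carry an SMN2 […]–luciferase reporter in which exon 7 inclusion puts luciferase in frame. Cells were plated 10-12 h before compound addition, then incubated 30-36 h at 37C. ONE-Glo luminescence was read; sodium butyrate at 4.5 mM final served as control.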
# Hits are given with their value; – = inactive; ? = inconclusive; · = not tested or not shown; [ ] = another dose, or the depositor's remark. Shown are actives, neighbours in structure and some others; about 9.2% of the full set was active somewhere. The call rests on the fitted dose curve; in most records, active means well fitted curve in the direction sought with a large enough effect; inconclusive means small, poorly fitted or top-dose-only effect, or another doubt; inactive means no such curve, though single readings can be large; an effect the other way counts as inactive or inconclusive.
SMILES,ELG1 genotox,FLuc counter,ELG1 DNA repair,NPC1 promoter act,Rab9 promoter act,SMN2 splice up
CCOc1ccc(-n2nc3ccc(NC(=O)CC)cc3n2)cc1,–,2.7µM,?,?,?,·
COC(=O)c1ccc(-n2c(C)cc(C(=O)CSc3ccc(NC(C)=O)cc3)c2C)cc1,–,–,?,–,–,–
CCOC(=O)N/N=C\c1ccc(OC/C=C/c2ccccc2)c(OC)c1,–,12µM,–,–,–,·
COC(=O)c1cccc(S(=O)(=O)N(Cc2ccco2)Cc2cc3cc(OC)ccc3[nH]c2=O)c1,–,–,14.6µM,–,–,–
Cc1cc(F)ccc1S(=O)(=O)Nc1ccc2oc3c(c2c1)CC(C)CC3 (stereo not given),·,–,·,·,·,–
O=C(Nc1ccc(CN2CCS(=O)(=O)CC2)cc1)c1ccc(Cl)cc1,–,?,10µM,–,–,·
Cc1cccc(NC(=S)N/N=C/c2ccc(Cl)c([N+](=O)[O-])c2)c1,–,–,–,–,–,–
Cc1nc(-c2cccc(NC(=O)C3CCCCC3)c2)cs1,–,?,?,–,–,–
CC(C)(C)c1csc(Sc2ccc([N+](=O)[O-])cn2)n1,–,?,?,–,–,·
CCCCOc1ccccc1C(=O)Nc1onc2c1CCCC2,·,–,·,·,·,–
COc1ccc(S(=O)(=O)N(C)C[C@H]2Oc3c(NC(=O)Cc4ccccc4)cccc3C(=O)N([C@H](C)CO)C[C@@H]2C)cc1,–,·,–,·,·,·
N/C(=N\OC(=O)/C=C/c1ccccc1)c1ccccn1,4.11µM,0.675µM,?,?,2.51µM,12.6µM
Cc1ccccc1NC(=O)c1sc2nc3n(c(=O)c2c1C)CCC3,·,–,·,·,·,·
Cc1ccc(C(=O)Nc2cc(-c3nc4cc(Cl)ccc4o3)ccc2C)c(C)c1,·,–,·,·,·,–
Cc1ccc(C(c2sc3nc(-c4ccco4)nn3c2O)N2CCOCC2)cc1 (stereo not given),·,–,·,·,·,·
O=[N+]([O-])c1cc(S(=O)(=O)NC2=NCCCCC2)ccc1NCC1CCCCC1,–,–,?,–,–,–
O=C(NC1=NCCS1)c1cccs1,–,–,?,–,–,28.2µM
O=C(Nc1ccc2c(c1)CCC2)c1cc(F)cc(F)c1,?,3µM,?,2.5µM,1.4µM,·
CCOC(=O)NC(=O)c1cn(-c2ccc(OC)cc2)c(=O)[nH]c1=O,–,–,–,–,–,·
C#CCn1cc(/C=N/Nc2nc3ccccc3[nH]2)c2ccccc21,–,19µM,?,–,–,?
C#CC(C)(C)NC(=O)c1ccc(-c2ccccc2F)cc1,?,19µM,?,?,?,·
N=C1CCC[C@@H]1C(=S)SCCC(N)=O,·,·,·,·,·,–[9.22 µM]
CCOC(=O)CSc1ccc(-c2nc3ccccc3[nH]2)cn1,–,12µM,–,–,–,·
COc1ccc(OC)c(Nc2sc(C(=O)c3ccccc3)c(N)c2S(=O)(=O)c2ccccc2)c1,·,–,·,·,·,–
O=S(=O)(c1ccccc1F)N1CCN(Cc2cc3c(cc2Br)OCCO3)CC1,–,–,–,–,–,·
SMILES,ELG1 genotox,FLuc counter,ELG1 DNA repair,NPC1 promoter act,Rab9 promoter act,SMN2 splice up
CN(C(=O)c1ccc(C#N)cc1)c1nnc(-c2cnccn2)s1,–,–,–,–,–,·
Cc1ccc(-c2nc3sc(C#N)c(N)n3c(=O)c2C#N)cc1,–,–,?,–,–,–
CC(C)NC(=O)c1ccccc1NC(=O)C1COc2ccccc2O1 (stereo not given),–,–,20.6µM,–,–,–
CC(N)=Nc1ccc([N+](=O)[O-])cc1,–,–,–,–,–,–
Cc1ccc(NC(=O)c2sc3nc(C)cc(C)c3c2N)cc1,?,1.2µM,?,0.56µM,0.56µM,·
CCOC(=O)Cn1c(=O)oc2cc(S(=O)(=O)N3CCc4ccccc43)ccc21,–,–,–,–,–,–
